# LGR2 antag = inhibitors of bursicon-induced LGR2 CRE-luciferase signal, primary screen, cell-based, HEK293, CRE-luciferase reporter, bursicon stimulation; inhibition, % at 9.99 µM; 0.35% of 380,000 active; bursicon-stimulated, 4 h; Drosophila bursicon receptor LGR2 (rickets);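 active means drop in luminescence signal, shown as inhibition above about 50% in the replicate tests, limit read from the data, passing the limit was not always enough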;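 further: agonist challenge used bursicon conditioned medium at about half maximal strength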
# TWEAK-Fn14 inh = inhibitors of TWEAK-Fn14 signaling, primary screen, luciferase reporter cells, uHTS; 2% of 360,000 active; inhibition, % at 10 µM; TWEAK-stimulated Fn14 reporter cells, luciferase luminescence, 8 h; in the data active means inhibition above about 50%
# MITF TRPM1 HTS = activators of MITF-driven TRPM1 promoter reporter, primary screen, cell-based, SK-MEL-5, luciferase, single point. AID 588334, 2011. 0.75% of 300,000 active. activation, % at 12.5 µM. SK-MEL-5 TRPM1-promoter luciferase, 24 h; % of positive control, neutral wells = 0;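 active means mean activation of at least 80% with every replicate also reaching 80%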;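 further: 0% = neutral control wells and 100% = parthenolide positive control wells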
# MITF TRPM1 inh = inhibitors of MITF-dependent TRPM1 promoter reporter, primary screen, cell-based, SK-MEL-5, single point, luciferase; SK-MEL-5 TRPM1 promoter luciferase, 24 h; inhibition, % at 12.5 µM; 0.83% of 330,000 active; AID 488899, 2010;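 active means mean inhibition across replicates of 60% or more, whatever share of single replicates reaches that level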
# TROY NFkB inh = inhibitors of TROY-driven NF-kB signaling, primary screen, Q293 LMP1-TROYcd cells, NF-kB luciferase, uHTS; Q293 LMP1-TROYcd NF-kB luciferase reporter, 4 h; inhibition, % at 10 µM; 0.98% of 360,000 active; AID 1347056, 2019;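 active means compounds whose plate-normalised and pattern-corrected inhibition of the luciferase reporter signal at the single screening dose is 50% or more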
# EBV LMP1 NFkB = EBV LMP1-driven NF-kappaB luciferase reporter inhibitors, primary screen, cell-based, luminescence, single point. LMP1-induced NF-kappaB luciferase reporter cells. inhibition, % at 12.5 µM. 0.69% of 350,000 active. AID 504558, 2011; in the data active means inhibition above about 41%;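 further: 0% = neutral control wells and 100% = reference inhibitor control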
# The depositor's hits bear a star; ? = inconclusive; . = not tested or not shown. Only some compounds are listed: those with a hit (about 3% of all), similar ones and a draw of the others.
SMILES,LGR2 antag,TWEAK-Fn14 inh,MITF TRPM1 HTS,MITF TRPM1 inh,TROY NFkB inh,EBV LMP1 NFkB
O=C(C[C@@H]1CC[C@H]2[C@@H](COC[C@H](O)CN2C(=O)Nc2cccc(Cl)c2)O1)NCCCN1CCOCC1,-1.7,.,.,.,.,.
COc1cc(C(=O)N/N=C/c2ccc(OC(=O)c3cccc(C)c3)cc2)ccc1O,-8.3,-3.3,8.3,-9.1,51.3*,-4.4
CC(=O)c1ccc(N/C=C\C(=O)c2ccc(C)cc2)cc1,-8.8,-5.8,93.1*,-86.9,13.6,-31.5
C[C@H](CO)N1C[C@H](C)[C@@H](CN(C)C)OCCCC[C@H](C)Oc2ccc(NS(=O)(=O)c3ccccc3)cc2C1=O,-2.0,.,.,.,.,.
O=C(C(=O)c1cccnc1)c1cccnc1,8.3,-24.6,2.3,-2.7,-10.5,1.0
Cc1cc(C)n(CCC(=O)N/N=C/c2c(O)ccc3ccccc23)n1,24.1,36.0,-59.3,?,19.4,55.7*
CCN1CCN(CC(=O)N2N=C(c3cccs3)CC2c2ccc(OC)c(OC)c2)C(=O)C1=O (stereo not given),-8.3,35.5,-5.0,8.2,4.0,0.0
CC(=O)N1[C@@H]2Cn3c(cccc3=O)[C@H]1[C@@H](C(=O)N[C@@H](C)c1ccccc1)[C@@H]2CO,-6.7,.,.,.,.,.
C[C@@H]1CCCCO[C@@H](CN(C)C(=O)CCCN(C)C)[C@@H](C)CN([C@@H](C)CO)C(=O)c2cc(NS(=O)(=O)c3cccs3)ccc2O1,22.1,.,.,.,.,.
CCCC(=O)NC(c1ccc(OC)cc1)c1ccc2cccnc2c1O (stereo not given),25.1,14.4,-71.3,72.7*,5.5,70.0*
O=C(CN1C(=O)NC(Cc2ccccc2)C1=O)Nc1ccccc1 (stereo not given),.,96.8*,9.5,-8.6,.,-11.3
Cc1ccc(/C=N/Nc2nc3ccccc3s2)o1,19.1,60.3*,21.0,-17.0,27.7,-29.9
CCCC#Cc1cnc2c(c1)C(=O)N([C@@H](C)CO)C[C@@H](C)[C@H](CN(C)CCC)O2,3.0,.,.,.,.,.
COC(=O)c1ccccc1OCCCOc1ccc(C=O)cc1OC,-14.0,53.2*,43.9,-41.9,33.7,-28.2
COc1ccc(-c2csc(/C(C#N)=C\c3ccc(O)c([N+](=O)[O-])c3)n2)cc1OC,-14.0,59.8*,-0.3,3.9,35.7,-1.9
CCn1cnc2cc(NCc3ccc(C)cc3)ccc21,-63.6,-11.2,119.0*,-113.2,-66.0,-30.4
CCn1cnc2cc(NCc3ccc(N(C)C)cc3)ccc21,-40.4,65.2*,9.3,-9.0,67.2*,-12.3
CC(=O)c1c(O)cc(O)cc1CC(=O)O,2.6,9.2,1.7,0.1,-6.3,-27.8
N#C/C(=C\c1ccc(O)c([N+](=O)[O-])c1)c1nc2ccccc2s1,-15.6,53.3*,-2.7,-1.5,50.2*,1.3
O=C(OCc1cccc(Cl)c1)c1cc([N+](=O)[O-])ccc1N1CCOCC1,4.5,1.8,5.4,-3.7,66.8*,-22.1
COc1ccc(-n2ncc3c(NCCN4CCOCC4)ncnc32)cc1,.,59.3*,28.6,-32.5,53.4*,-12.7
COc1cccc(CN(C(=O)Cc2c[nH]c3ccccc23)C(C(=O)NC2CCCCC2)c2cccs2)c1 (stereo not given),.,52.9*,.,15.1,12.7,1.3
CC(Sc1nnc(CN2CCCC2)n1Cc1ccccc1)C(=O)Nc1ccccc1 (stereo not given),-5.8,4.0,-17.4,19.2,65.7*,-8.8
O=C(CN1C(=O)c2ccccc2S1(=O)=O)Nc1ncc(Cl)cc1Cl,69.2*,74.6*,-37.6,37.9,55.0*,41.2*
COc1ccc(/C=N/NS(=O)(=O)c2ccc(C)cc2)cc1OC(=O)c1ccccc1,.,13.6,1.0,-5.7,1.6,-6.6
SMILES,LGR2 antag,TWEAK-Fn14 inh,MITF TRPM1 HTS,MITF TRPM1 inh,TROY NFkB inh,EBV LMP1 NFkB
CN1CCN(C(=O)C[C@H]2CC[C@H](NC(=O)Cc3ccccn3)[C@H](CO)O2)CC1,7.2,.,.,.,.,.
CC(C)C(CCNC1CCN(C)CC1)c1ccc(Cl)cc1 (stereo not given),-9.0,1.3,-89.7,89.8*,-15.0,-22.6
COc1ccc(NC(=O)Nc2ccc3c(c2)C(=O)N([C@@H](C)CO)C[C@H](C)[C@@H](CN(C)Cc2ccncc2)OCCCC[C@H](C)O3)cc1,4.5,.,.,.,.,.
CC(=O)N(Cc1ccc(F)cc1)C1=C(NCc2ccccc2)C(=O)c2ccccc2C1=O,.,50.7*,-96.9,97.8*,37.9,53.2*
Cc1cccc(Nc2nc(Cl)ncc2F)c1C,2.1,1.5,9.8,-9.5,-3.4,52.9*
COc1cccc(-c2cccc(-c3nc(C(=O)N(C)C)cc4c3[C@H](CCO)N([S@@](=O)C(C)(C)C)C4)c2)c1,-6.6,.,.,.,.,.
CO[C@H]1CN(C)C(=O)c2cc(NC(=O)c3ccccc3)ccc2OC[C@@H](C)N(C(=O)CN(C)C)C[C@H]1C,2.7,.,.,.,.,.
CCC(=O)OCCNc1cc(SCCC(=O)OC)c2nonc2c1[N+](=O)[O-],3.9,2.0,8.7,-6.8,26.7,3.3
COc1ccc2c3c([nH]c2c1)[C@@H](CO)N(C(=O)c1cccnc1)CC31CCN(Cc2cccnc2)CC1,-1.7,.,.,.,.,.
Cc1ccc(C(=O)CN2C(=O)c3ccccc3S2(=O)=O)cc1,95.4*,98.9*,.,68.8*,82.9*,74.4*
C[C@@H]1CN([C@@H](C)CO)C(=O)Cc2cc(NC(=O)Nc3ccc(F)cc3)ccc2O[C@H]1CN(C)Cc1ccccc1,1.8,.,.,.,.,.
CN(C)S(=O)(=O)c1ccc(C(=O)NCCN2C(=O)S/C(=C\c3cccnc3)C2=O)cc1,-8.3,-6.9,-0.6,-2.7,3.1,1.0
O=C(Nc1ccc(Oc2ccccc2)cc1)C1CCN(c2c3c(nc4ncnn24)CCC3)CC1,.,79.2*,-28.8,25.8,51.1*,32.7
COC(=O)c1ccc2nc(NC(=O)C(C)(C)C)sc2c1,64.3*,96.4*,4.8,-0.7,80.5*,4.5
CO[C@H]1CN(C)C(=O)c2cc(NC(=O)NC(C)C)ccc2OC[C@H](C)N(CCC(F)(F)F)C[C@@H]1C,9.4,.,.,.,.,.
O=S(=O)(c1ccccc1F)N1CCCCN2[C@H](CO)[C@H](c3ccc(-c4ccncc4)cc3)[C@H]2C1,20.9,.,.,.,.,.
O=C(O)c1ccc(N=Nc2c(O)[nH]c3cc(Cl)ccc23)cc1,-59.6,55.2*,64.3,-102.4,-60.8,-95.4
COC(=O)COc1ccc(-c2nccc(-c3ccc(Br)cc3)n2)cc1,-3.1,7.5,-6.4,8.7,-1.1,-7.8
O=C(N/N=C/c1c[nH]c2ccccc12)c1sc2ccccc2c1Cl,-70.9,-24.8,38.3,-35.6,-29.9,-21.5
COc1ccc(/C=C/c2cc(C(=O)O)c3ccccc3n2)cc1,6.9,77.0*,-44.7,46.5,-5.8,80.0*

# Source: PubChem (several laboratories)
